# Experimental data taken from the supplement of paper PMC3334620.
# Over roughly 33,000 sequences, “E-score (-0.5 to 0.5)” has its median near -0.04; the highest 2% begin near 0.36. The full list was thinned out, with the highest values kept by preference.
# Target: T1, Hmlalpha2 (UniProt P0CY09)
# T1 sequence: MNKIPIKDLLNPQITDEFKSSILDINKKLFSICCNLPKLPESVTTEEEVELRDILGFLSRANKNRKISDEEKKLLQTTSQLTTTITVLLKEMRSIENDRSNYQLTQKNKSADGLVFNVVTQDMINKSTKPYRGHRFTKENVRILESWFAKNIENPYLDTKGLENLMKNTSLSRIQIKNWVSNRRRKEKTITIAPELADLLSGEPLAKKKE
# Test: PBM E-score (8-mer binding enrichment) (E-score (-0.5 to 0.5)); higher = stronger / more preferred TF binding
# Conditions: protein concentration: 200 nM; construct: GST-full length
# Experimental: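 Universal 'all 10-mer' protein binding microarrays (Agilent AMADID 015681) probed with GST-tagged S. cerevisiae TFs (full-length or DBD) made by in vitro transcription/translation (PURExpress), about 100-200 nM. Bound TF was detected with fluorescent anti-GST. Each ungapped 8-mer (which stands for itself and its reverse complement) is scored by the PBM enrichment score (E-score), a modified Wilcoxon-Mann-Whitney statistic from -0.5 to +0.5, computed with the Universal PBM Analysis Suite. Scale: above 0.35 generally sequence-specific binding.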
row,Sequence,PBM E-score
1,ACATATTA,0.389
2,GCCTGTAA,0.254
3,AATTAGGC,-0.0388
4,CCGTATAC,0.0388
5,ATGAACAT,0.323
6,ATCTACAG,0.151
7,GCGTAATA,0.373
8,GTTGTGGA,0.0527
9,ATCGTGTC,0.358
10,AACACATA,0.39
11,AAAATTGG,-0.167
12,GATAAACA,0.212
13,TACAACAA,0.343
14,ATTACGCA,0.435
15,AAACCTTT,-0.111
16,ACCCCCGA,-0.0909
17,GTGTTAAC,0.462
18,ATATTACG,0.352
19,AGTGCCAC,-0.215
20,AGTCTATC,-0.0461
21,ATCACACC,-0.0635
22,CCAGTAGC,-0.157
23,TCTGTACA,0.258
24,ATTACAAT,0.385
25,AGATACAG,-0.0238

row,Sequence,PBM E-score
1,AGTGTTGA,0.238
2,CTGGATCC,-0.25
3,CCGATGTA,0.155
4,ATTATGTC,0.164
5,GCCATGGA,-0.178
6,GCGCATGA,-0.252
7,CTGCGCGC,-0.00351
8,CGCGGCCC,-0.135
9,GGATCCTA,-0.154
10,ATCACACG,0.371
11,GAACATGA,0.31
12,AATATTAC,0.381
13,AGTAACAT,0.295
14,CGATTTTA,0.081
15,ACGTTGCG,0.0728
16,GCAAAACA,0.135
17,CGTAAACA,0.394
18,GTTTTATA,0.144
19,AAGTGTAT,0.194
20,ACATGTAT,0.454
21,CTTTGTAC,0.2
22,ACACGAGT,0.389
23,TAGACGCA,0.0971
24,AACACGTG,0.348
25,ATACACCA,0.215

row,Sequence,PBM E-score
1,GTTTAACA,0.41
2,TGGTAAAA,0.266
3,GCTGTTAA,0.262
4,CAACATAC,0.303
5,GATGTCAA,0.194
6,GATTACGC,0.345
7,CCGCGTAC,0.266
8,CAAAACAG,0.124
9,ACCATGGT,-0.0519
10,ATCATGGG,-0.0934
11,GGCCAGCC,-0.192
12,GTTACACA,0.435
13,AAACATGG,0.349
14,GGTCGACC,-0.0813
15,ATATGTAC,0.337
16,GACCGTCC,-0.302
17,TAATGTAA,0.431
18,GGGTAAAC,0.0624
19,CAGTAAAA,0.134
20,CACCAGTA,-0.0753
21,ATTAACCA,0.0177
22,CATGTAAG,0.47
23,ATGGTAGA,0.079
24,CAACACGG,0.386
25,ACAATTAA,0.214

row,Sequence,PBM E-score
1,CGTTTAAC,0.365
2,CGTAACAA,0.228
3,ACATAGCC,0.231
4,CGAGTGGA,-0.137
5,GACACAGA,-0.00939
6,GACACGGC,0.223
7,CAGGCGAA,0.0909
8,CTCAGAGA,-0.0918
9,CCGTTTAC,0.259
10,ATAACCAC,-0.0123
11,CAAAGGAG,-0.0938
12,GAAGGACC,-0.245
13,TCCCAGGA,-0.361
14,ATGTATTG,0.416
15,GGATGTAC,0.225
16,CTCTGACA,0.132
17,CTGTCAAA,0.18
18,AACATGGG,0.415
19,GCTTAACC,-0.00807
20,AATACAGA,0.204
21,GAGATAAA,0.0648
22,ACGGCCCC,-0.437
23,CTGTTGAA,0.259
24,AACATTTA,0.242
25,ACAACACA,0.405

row,Sequence,PBM E-score
1,CTTCATTC,-0.149
2,CTTTCTTC,-0.09
3,GGATTACC,-0.00329
4,ATTGTAAG,0.0623
5,AGCATGTC,0.267
6,GACATGAA,0.204
7,ATTGTAAC,0.221
8,CGCGTAAA,0.454
9,CTGCGTAC,0.186
10,AACTCTAA,0.0318
11,GTTTCAGA,-0.0374
12,CAATATTA,0.213
13,AACGTAAC,0.207
14,CGTACACA,0.347
15,GCGTAAGA,0.249
16,CAATACAG,0.0335
17,TCATGCCA,0.0681
18,AATAACAT,0.412
19,CAGCTGTA,-0.117
20,ACGTTAGA,0.146
21,GATGGACA,-0.0833
22,CAACACGC,0.367
23,ATAGAACA,0.164
24,ACAGAGAG,-0.0914
25,AAATGTTG,0.0925

row,Sequence,PBM E-score
1,ATACATAC,0.386
2,CAAGTAGG,-0.0322
3,CATGTCAC,0.245
4,AGAACGAC,-0.0288
5,ACATGCGT,0.399
6,GATCAACA,0.341
7,CGTTACAG,-0.0046
8,CTTTACGC,0.42
9,TTCTTCAA,0.0864
10,CACACAAA,0.126
11,GCTAACAA,0.164
12,AATGTACT,0.186
13,GAGGCAGA,-0.265
14,GGTATACA,0.254
15,ACTTTGCC,-0.0921
16,ATGAGTCG,-0.0768
17,AAACGCGT,0.312
18,CTTCACCA,-0.283
19,GATTAAGA,0.0797
20,ATGTATGA,0.296
21,CGAAACCC,-0.121
22,TACGTAAA,0.41
23,CTGTTAAG,0.255
24,ACGCGTAC,0.345
25,AGACTGGA,-0.0528

row,Sequence,PBM E-score
1,AAGTTTCC,0.0351
2,AAATACGT,0.246
3,GGATGTAA,0.397
4,GCATAACA,0.307
5,ATAATTAC,0.357
6,ACATGTTG,0.45
7,ACACATGG,0.21
8,GCAGTTTA,0.00455
9,ATATGTTA,0.384
10,GCATGTAC,0.408
11,AACACTTC,0.138
12,CCCTTAAA,-0.0696
13,AAGGGCTC,-0.21
14,ACTGCTCG,-0.0631
15,CATAACAA,0.323
16,AAGACGAT,0.0721
17,ACTGCCCA,-0.0607
18,AAGTAATA,0.24
19,AATGTAAA,0.434
20,CTAGACGA,-0.137
21,AGCATGAG,0.0355
22,CATGTAGC,0.344
